Assay [1] is described as follows: qHTS assay to identify small molecule agonists of the RXR signaling pathway - cell viability counter screen (AID 1159529). Note: nearly all actives have a fitted effect of over 50% in size. Note: potency is the fitted concentration of half-maximal effect. An outline of the steps: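 Cell viability is measured by CellTiter-Glo luminescence, 30 min at room temperature, in wells already read for beta-lactamase. Engineered HEK 293T cells (RXR-alpha-UAS-bla) are dosed 16 hr at 37 C. Tetraoctyl ammonium bromide serves as positive control.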
(In qHTS, concentration-response curves come from the screen itself.)

Assay [2] can be described thus: qHTS assay to identify small molecule agonists of the retinoic acid receptor (RAR) signaling pathway (AID 1159553). Summed up:
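Seed C3RL4 reporter cells at 1,000 per well and incubate overnight at 37 C. Add compounds in DMSO, incubate 6 hr. Add luciferase reagent, wait 30 min at room temperature, read luminescence.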

The nature of assay [3]: qHTS assay to identify small molecule antagonists of the estrogen related receptor (ERR) signaling pathway from Tox21 library - cell viability counter screen (AID 1224834). Note: nearly all actives have a fitted effect of over 30% in size. Note: potency is the fitted concentration of half-maximal effect. Summed up:
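ERR cells, 2,000/well; 6 h settle at 37 C/5% CO2; pin-tool compound transfer in DMSO; 17.5 h at 37 C; CellTiter-Fluor, 30 min; fluorescence intensity.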

The target in assay [4] is Luciferin 4-monooxygenase (Photinus pyralis) (UniProt P08659). Briefly: qHTS assay to identify small molecule inhibitors of firefly luciferase (AID 1224835). Note: series mostly up to about 120 µM; nearly all actives have a fitted effect of over 25% in size. An outline of the steps:
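Inhibition of purified Photinus luciferase is measured by luminescence. Substrate levels (D-luciferin, ATP) sit at their KM values. Each compound is tested in a concentration series.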

Assay [5] can be described thus: qHTS assay to identify small molecule agonists of the constitutive androstane receptor (CAR) signaling pathway - cell viability counter screen (AID 1224836). Note: nearly all actives have a fitted effect of over 45% in size. Note: potency is the fitted concentration of half-maximal effect. An outline of the steps:
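Counter screen multiplexed with the CAR reporter readout: HepG2 cells co-transfected with hCAR and the CYP2B6-2.2kb construct receive a 15-concentration compound series and 0.75 uM PK11195 (final), then CellTiter-Fluor fluorescence is read after 23 h.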

Assay [6] is described as follows: qHTS assay to identify small molecule antagonists of the constitutive androstane receptor (CAR) signaling pathway - cell viability counter screen (AID 1224837). Note: nearly all actives have a fitted effect of over 45% in size. Note: potency is the fitted concentration of half-maximal effect. Summed up: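 Viability was measured with CellTiter-Fluor in a HepG2 line carrying stably transfected hCAR and a CYP2B6-2.2kb construct. Cells were exposed for 23 hr at 37 C to 15 compound concentrations with 50 nM CITCO as agonist.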

A short description of assay [7]: qHTS assay to identify small molecule antagonists of the estrogen related receptor signaling pathway with the pleiotropic PPARgamma coactivator (PGC) from Tox21 10K library - cell viability counter screen (AID 1224840; active = well fitted cell-killing curve with a large enough effect in the repeat runs, not every such curve was filed as active; note: nearly all actives have a fitted effect of over 40% in size; note: potency is the fitted concentration of half-maximal effect). Summed up: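 Multiplexed viability counter screen in the PGC/ERR cell line: cells treated with DMSO-dissolved compounds for 17.5 hours at 37 C, then viability measured as CellTiter-Fluor fluorescence.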

The target in assay [8] is Thyrotropin receptor (Homo sapiens) (UniProt P16473). Put plainly: qHTS assay to identify small molecule agonists of the thyroid stimulating hormone receptor (TSHR) signaling pathway (AID 1224843; calls by dose curve; note: nearly all actives have a fitted effect of over 45% in size; note: potency is the fitted concentration of half-maximal effect). Summed up: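 A cell-based cAMP HTRF format was run in TSHR-transfected HEK293 cells, 800 per well. Treatment: 30 min, room temperature. Detection: 1 h with labelled cAMP and anti-cAMP cryptate. Concentration-response over 15 points, three replicates.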

Assay [9] can be described thus: qHTS assay to identify small molecule antagonists of the retinoic acid receptor (RAR) signaling pathway (AID 1159552; note: nearly all actives have a fitted effect of over 50% in size; note: potency is the fitted concentration of half-maximal effect). Summed up: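 Quantitative HTS in C3RL4 RARE-luciferase reporter cells. Compounds were added with 1 uM (final) retinol; luminescence was read after 6 hr.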
Assay [10] concerns the target Nuclear receptor subfamily 1 group I member 3 (Homo sapiens) (UniProt Q14994). Briefly: qHTS assay to identify small molecule agonists of the constitutive androstane receptor (CAR) signaling pathway (AID 1224839). Note: nearly all actives have a fitted effect of over 15% in size. Note: potency is the fitted concentration of half-maximal effect. An outline of the steps: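 A 15-concentration quantitative screen uses HepG2 cells co-transfected stably with human CAR and CYP2B6-2.2kb reporter. Treatment lasts 24 h with 0.75 uM PK11195 final present; ONE-Glo luminescence is the signal.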

The nature of assay [11]: qHTS assay to identify small molecule antagonists of the retinoid acid receptor (RAR) signaling pathway - cell viability counter screen (AID 1159551). Note: nearly all actives have a fitted effect of over 35% in size. An outline of the steps: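 Cells (C3RL4) are plated, incubated overnight, dosed with compound in DMSO, then given retinol at 1 uM final. After 6 h at 37 C, CellTiter-Glo is added and luminescence read following 30 min at room temperature.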

Assay [12] concerns the target Nuclear receptor subfamily 1 group I member 3 (Homo sapiens) (UniProt Q14994). Briefly: qHTS assay to identify small molecule antagonists of the constitutive androstane receptor (CAR) signaling pathway (AID 1224838).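 Note: HepG2 cells stably expressing hCAR with CYP2B6 luciferase reporter stimulated by CITCO; nearly all actives have a fitted effect of over 40% in size.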 Note: potency is the fitted concentration of half-maximal effect. An outline of the steps: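 Antagonist mode used CITCO at a final 50 nM to activate CAR in human hepatoma HepG2 cells carrying stable hCAR and a 2.2 kb CYP2B6 promoter-luciferase construct. Compounds were tested at 15 concentrations over 24 h, with luminescence as the end point.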

Assay [13] can be described thus: qHTS assay to identify small molecule antagonists of the estrogen related receptor signaling pathway with the pleiotropic PPARgamma coactivator (PGC) from Tox21 10K library (AID 1224841; call rule not given here; note: actives are mostly falling curves and most rising ones were filed inactive; nearly all actives have a fitted effect of over 50% in size; note: potency is the fitted concentration of half-maximal effect). Summed up: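 Steps: plate 2,000 PGC/ERR cells per well; incubate 6 h at 37 C with 5% CO2; transfer compounds from DMSO stocks by pin tool; incubate 18 h at 37 C; add One-Glo; measure luminescence 30 min later.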

A short description of assay [14]: qHTS assay to identify small molecule agonists of the estrogen related receptor signaling pathway with the pleiotropic PPARgamma coactivator (PGC) from Tox21 10K library (AID 1224842). Note: nearly all actives have a fitted effect of over 15% in size. Note: potency is the fitted concentration of half-maximal effect. Summed up: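 Luminescence from One-Glo (30 min, room temperature) measured after PGC/ERR cells had 18 h at 37 C with pinned compound (23 nL in DMSO). Cells had been seeded at 2,000 per well and pre-incubated 6 h.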

Assay [15] can be described thus: qHTS assay to identify small molecule antagonists of the estrogen related receptor (ERR) signaling pathway - cell viability counter screen (AID 1224818).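 Note: series mostly up to about 46 µM; viability measured after 17.5 h of compound exposure.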 Summed up: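 ERR cells, 2,000/well; 6 h settle at 37 C/5% CO2; compound pin transfer (DMSO); 17.5 h at 37 C; CellTiter-Fluor, 30 min, fluorescence read.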

Inconclusive results are not listed. Unmarked numbers belong to inactive results. Active and inactive are the calls of the source. Unless noted, calls come from the whole dose curve; as a rule, active = well fitted curve in the direction sought with a large enough effect in the repeat runs; inconclusive = weak or mixed curves; inactive = no such curve, though single readings can be large; an effect the other way counts as inactive or inconclusive.

Chain of Thyrotropin receptor (Homo sapiens) (P16473 whole entry, looked up): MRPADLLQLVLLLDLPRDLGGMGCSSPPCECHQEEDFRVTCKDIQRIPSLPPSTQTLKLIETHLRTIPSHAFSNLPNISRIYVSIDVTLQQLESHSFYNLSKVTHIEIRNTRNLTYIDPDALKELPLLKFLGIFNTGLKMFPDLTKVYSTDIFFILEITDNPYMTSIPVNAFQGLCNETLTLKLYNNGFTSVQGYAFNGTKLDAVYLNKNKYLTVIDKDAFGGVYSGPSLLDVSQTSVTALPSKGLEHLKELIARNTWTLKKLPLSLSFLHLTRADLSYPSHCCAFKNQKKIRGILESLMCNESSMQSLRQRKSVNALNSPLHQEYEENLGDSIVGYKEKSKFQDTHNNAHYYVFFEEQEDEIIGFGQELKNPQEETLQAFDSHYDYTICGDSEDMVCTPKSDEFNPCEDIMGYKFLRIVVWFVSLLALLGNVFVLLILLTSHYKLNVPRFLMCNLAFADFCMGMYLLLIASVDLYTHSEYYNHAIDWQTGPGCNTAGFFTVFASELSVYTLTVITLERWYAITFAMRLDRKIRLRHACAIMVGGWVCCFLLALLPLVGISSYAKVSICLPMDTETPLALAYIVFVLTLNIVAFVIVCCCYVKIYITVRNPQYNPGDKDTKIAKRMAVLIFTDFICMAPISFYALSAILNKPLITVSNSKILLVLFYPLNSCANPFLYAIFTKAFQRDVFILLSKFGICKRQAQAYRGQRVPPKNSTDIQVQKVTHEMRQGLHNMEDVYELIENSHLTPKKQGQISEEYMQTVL
Chain of Nuclear receptor subfamily 1 group I member 3 (Homo sapiens) (Q14994 whole entry, looked up): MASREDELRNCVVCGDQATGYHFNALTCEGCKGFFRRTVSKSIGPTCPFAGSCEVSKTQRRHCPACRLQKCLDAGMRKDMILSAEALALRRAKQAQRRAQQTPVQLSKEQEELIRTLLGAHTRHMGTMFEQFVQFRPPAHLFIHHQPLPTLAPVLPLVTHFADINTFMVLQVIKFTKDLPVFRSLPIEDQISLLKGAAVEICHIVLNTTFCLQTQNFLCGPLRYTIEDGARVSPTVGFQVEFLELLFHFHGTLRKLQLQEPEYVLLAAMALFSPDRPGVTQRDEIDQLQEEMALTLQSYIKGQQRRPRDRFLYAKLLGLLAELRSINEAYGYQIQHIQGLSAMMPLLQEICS
Chain of Luciferin 4-monooxygenase (Photinus pyralis) (P08659 whole entry, looked up): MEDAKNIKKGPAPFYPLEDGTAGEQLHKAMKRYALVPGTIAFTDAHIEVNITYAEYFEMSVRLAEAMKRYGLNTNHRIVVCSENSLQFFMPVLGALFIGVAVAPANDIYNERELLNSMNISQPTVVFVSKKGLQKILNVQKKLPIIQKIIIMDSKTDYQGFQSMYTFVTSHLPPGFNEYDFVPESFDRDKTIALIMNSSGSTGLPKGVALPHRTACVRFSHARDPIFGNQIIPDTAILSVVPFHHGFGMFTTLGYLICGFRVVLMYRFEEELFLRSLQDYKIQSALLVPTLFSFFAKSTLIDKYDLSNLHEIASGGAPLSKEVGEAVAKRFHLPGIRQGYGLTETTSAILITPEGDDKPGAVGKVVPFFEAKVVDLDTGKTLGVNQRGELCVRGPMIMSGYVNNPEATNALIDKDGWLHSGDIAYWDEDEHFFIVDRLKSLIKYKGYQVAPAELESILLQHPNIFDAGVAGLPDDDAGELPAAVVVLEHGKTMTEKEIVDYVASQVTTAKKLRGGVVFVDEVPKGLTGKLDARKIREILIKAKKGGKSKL

For `Cc1ccc(C(=O)Oc2ccc(C(O)CNC(C)(C)C)cc2OC(=O)c2ccc(C)cc2)cc1` (stereo not given), the Potency in assay [1] is 19 µM (active); in assay [8], 0.0473 µM (active). The Potency entry in [2], in assay [3], in assay [4], in assay [5], in assay [6] and in assay [7] was “inactive” throughout.

On to `CCC(C)(C)CC`, for which the Potency entry in assay [1], in assay [9], in [3], in [4], in [5] and in [6] was “inactive” throughout. Also, the Potency entry in assay [10] and in assay [7] was “inactive” each time.

On to `COC(=O)c1ccc(I)cc1S(=O)(=O)NC(=O)Nc1nc(C)nc(OC)n1`, for which the Potency entry in assay [1], in [11], in [3], in assay [5], in assay [6] and in assay [12] was “inactive” each time. Moreover, the Potency result in assay [10], in assay [7] and in assay [8] was “inactive” in each case.

Regarding `N=c1ccn2c(n1)O[C@H]1[C@H](O)[C@@H](CO)O[C@H]12`, the Potency result in [1], in [11], in [4], in assay [5], in [6] and in [7] was “inactive” each time. For the same compound, the Potency result in assay [13], in assay [14] and in [8] was “inactive” throughout.

In the case of `C=CC(=O)OCCOc1ccccc1`, the Potency entry in [1], in assay [2], in [3], in [5], in [6] and in assay [7] was “inactive” in each case. Further, the Potency entry in assay [13] and in assay [8] was “inactive” in each case. Also, the Potency is 48.5 µM (active) in [9] and 68.5 µM (active) in assay [14].

As for `CCCCCCCCCCCCCCOS(=O)(=O)O`, the Potency in [1] is 21.9 µM (active). Further, the Potency entry in [11], in assay [6], in assay [12], in [7], in [13] and in [14] was “inactive” throughout.

On to `CC(C)Cc1ccc(C(C)C(=O)OCc2ccccn2)cc1` (stereo not given), for which the Potency result in assay [1], in [11], in [3], in assay [5], in [6] and in [7] was “inactive” in each case.

`COc1cc2nc(Cl)nc(N)c2cc1OC`: the Potency entry in assay [1], in [9], in assay [2], in [4], in [5] and in assay [6] was “inactive” in each case. The Potency entry in [12] and in assay [7] was “inactive” in each case.

With `Cc1ncc(CO)c(C=O)c1O`, the Potency entry in assay [1], in assay [9], in assay [2], in [3], in assay [4] and in assay [6] was “inactive” in each case. Also, the Potency entry in assay [10], in [7], in assay [13] and in assay [8] was “inactive” in each case.

Turning to `Clc1ccc(Cn2c(CN3CCCC3)nc3ccccc32)cc1`, the Potency result in [1], in assay [2], in [5], in assay [7] and in assay [8] was “inactive” in each case. Moreover, the outcome in assay [15] was inactive. Also, the Potency in [12] was 11.9 µM (active).

On to `Cc1cccc(C)c1NC(=O)CN(CC(=O)O)CC(=O)O`, for which the Potency entry in assay [1], in assay [11], in [4], in assay [6], in [12] and in [7] was “inactive” in each case. Moreover, the Potency entry in assay [8] was “inactive”.

Regarding `c1cc(CCCc2ccncc2)ccn1`, the Potency result in assay [1], in [11], in assay [4], in assay [5], in assay [12] and in assay [10] was “inactive” each time. Further, the Potency result in assay [7], in assay [14] and in [8] was “inactive” in each case.

Regarding `CN(C)C(=O)NC1(c2ccccc2)CCN(CC[C@@]2(c3ccc(F)c(F)c3)CN(C(=O)c3ccccc3)CCO2)CC1`, the Potency in assay [1] was 45.5 µM (active). The Potency result in [11], in assay [4], in [6], in assay [14] and in assay [8] was “inactive” throughout.

As for `CCOc1ccc(O)cc1`, the Potency result in [1], in [9], in assay [3], in assay [4], in [5] and in assay [6] was “inactive” throughout. For the same compound, the Potency result in assay [12], in assay [10], in assay [7] and in [8] was “inactive” throughout.

As for `C=C(C)C(=O)OCC`, the Potency result in assay [1], in [9], in assay [2], in assay [3], in [4] and in assay [5] was “inactive” in each case. Further, the Potency result in assay [6], in assay [7], in assay [13] and in [8] was “inactive” in each case.

For the compound `CCC(Cl)CCC(Cl)C(Cl)CC(Cl)C(Cl)C(Cl)CCl` (stereo not given), the Potency result in [1], in assay [9], in assay [3], in assay [4], in assay [5] and in assay [6] was “inactive” throughout. The Potency result in [12], in assay [10], in assay [7] and in assay [8] was “inactive” each time.

For `Cn1c(=O)cc(Oc2ccc(F)cc2F)c2cnc(NCC(C)(C)O)nc21`, the Potency result in [1], in assay [11], in [4], in assay [6], in assay [12] and in [10] was “inactive” throughout. The Potency entry in [7] and in assay [14] was “inactive” in each case. Further, the Potency in assay [13] was 34.4 µM (active).

With `COc1cccc(N(C)C(=S)Oc2ccc3c(c2)CCCC3)n1`, the Potency result in assay [1], in [9], in [2], in assay [4], in [5] and in assay [6] was “inactive” throughout. Also, the Potency result in assay [12], in assay [10] and in assay [7] was “inactive” throughout.

On to `CCN(CC)CCNc1ccc(CNC=O)c2sc3ccc(OC)cc3c(=O)c12`, for which the Potency was 3.09 µM (active) in assay [1]; 7.7 µM (active) in assay [3]; 8.63 µM (active) in [5]; 8.63 µM (active) in assay [6]; 6.11 µM (active) in assay [7]. Besides, the Potency entry in [11], in [13] and in assay [8] was “inactive” throughout.

Turning to `CCOc1ccc(N)c([N+](=O)[O-])c1`, the Potency entry in assay [1], in [9], in [2], in assay [4], in assay [5] and in assay [12] was “inactive” in each case. The Potency result in [10], in assay [7], in [13] and in assay [14] was “inactive” each time.

On to `COc1ccc2cccc(CCNC(C)=O)c2c1`, for which the Potency entry in assay [1], in [9], in assay [2], in [3], in assay [4] and in [6] was “inactive” throughout. Moreover, the Potency result in [12] and in assay [7] was “inactive” throughout.

Regarding `c1ccc(CNCCNCc2ccccc2)cc1`, the Potency entry in assay [1], in assay [9], in assay [2], in assay [3], in assay [4] and in assay [5] was “inactive” in each case. Further, the Potency result in assay [6], in [12], in assay [10], in assay [7] and in assay [8] was “inactive” in each case.

For `CC(C)OC(=O)C(C)N(C(=O)c1ccccc1)c1ccc(F)c(Cl)c1` (stereo not given), the Potency result in [1], in [9], in assay [2], in assay [4] and in [6] was “inactive” throughout. Further, the Potency in assay [10] is 48.6 µM (active); in [13], 21.7 µM (active).

Take `O=C(O)c1nc(Cl)c(Cl)c(Cl)c1Cl`: the Potency result in assay [1], in assay [9], in assay [2], in assay [5], in assay [6] and in assay [12] was “inactive” each time. Besides, the Potency entry in [7] and in assay [13] was “inactive” throughout. In addition, in assay [10], the Potency was 17.2 µM (active).

The record behind these values is PubChem BioAssay (Tox21).
